Assay outcomes deposited in PubChem by National Center for Advancing Translational Sciences (NCATS).
A selection: hits, their analogues and other compounds. The true share with any hit is near 8%.
MCF10A rerep = A quantitative high throughput screen for small molecules that induce DNA re-replication in MCF 10a normal breast cells; MCF 10A DNA re-replication, Hoechst nuclear intensity, 48 h; Potency, µM (top dose mostly 46.1 µM), for inactives: top-dose activity, positive = re-replication, hits mostly activators; 350,000 tested, 2.9% active; AID 624296, 2012; also: % of control where 0% means no effect; nearly all actives have a fitted effect of over 50% in size
HT1080-NT tox = qHTS for induction of synthetic lethality in tumor cells producing 2HG: qHTS for the HT-1080-NT fibrosarcoma cell line | HT-1080-NT fibrosarcoma viability, CellTiter-Glo ATP luminescence, 48 h | Potency, µM (titrated, usually from 46.1 µM), inactives show at the top dose activity, negative = less viability, most hits filed as cytotoxic | 360,000 tested, 1.6% active | AID 686970, 2013;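 also: NT is the 2HG producing partner of a matched IDH1 knockdown line; 0% = DMSO-treated cells and -100% = media-only wells without cells; nearly all actives have a fitted effect of over 55% in size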
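Read-out is CellTiter-Glo luminescence after 10 minutes at room temperature, following 48 hours' compound treatment of HT-1080-NT cells (750 cells/well, RPMI, 5% FBS, 37 degrees C).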
HT1080 IDH1KD tx = qHTS for induction of synthetic lethality in tumor cells producing 2HG: qHTS for the HT-1080-IDH1KD cell line; 360,000 tested, 2% active; HT-1080 IDH1 knockdown viability, ATP luminescence, 48 h; Potency, µM (doses to about 46.1 µM), for inactives: top-dose activity, negative = toxicity, hits mostly cytotoxic;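 also: 0% = DMSO wells and -100% = cell-free medium wells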
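In this qHTS, HT-1080 cells depleted of IDH1 are exposed for 48 h at 37 °C to compound titrations. Toxicity is scored from CellTiter-Glo luminescence, with DMSO as full viability and medium alone as none.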
KB-V1 MDR tox = qHTS assay for MDR1-selective chemotherapeutics: Primary screen using the drug-selected MDR subline cells KB-V1; KB-V1 MDR cells viability, CellTiter-Glo, 72 h; Potency, µM (series often up to 46.1 µM), most hits filed as cytotoxic; 400,000 tested, 3.4% active; AID 1347076, 2019; also: % is scaled to controls: 0 for no effect and ±100 for the full control effect; nearly all actives have a fitted effect of over 60% in size
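Luminescent ATP read-out (CellTiter-Glo, 10 min) measures survival of drug-selected KB-V1 MDR cells after 72 h, 37 degrees C compound exposure. Medium: phenol-red-free DMEM, 10% FBS. Values from fitted concentration-response curves.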
KB-3-1 tox = qHTS assay for MDR1-selective chemotherapeutics: Primary screen using the parental adenocarcinoma cell KB-3-1; KB-3-1 viability, CellTiter-Glo ATP luminescence, 72 h; Potency, µM (top dose mostly 46.1 µM), most hits filed as cytotoxic; 400,000 tested, 1.4% active; also: % is scaled to controls: 0 for no effect and ±100 for the full control effect; nearly all actives have a fitted effect of over 60% in size
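KB-3-1 cells, DMEM (no phenol red) + 10% FBS; compound by pin transfer, 72 h, 37 °C. Readout: CellTiter-Glo luminescence after 10 min. Data normalized, curve-fitted.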
SW480 rerep = A quantitative high throughput screen for small molecules that induce DNA re-replication in SW480 colon adenocarcinoma cells | SW480 DNA re-replication, Hoechst DNA content imaging, 48 h | Potency, µM (doses to about 46.1 µM), for the others: at the highest dose re-replication activation, most hits filed as activators | 340,000 tested, 1.8% active | AID 624297, 2012; also: % of control where 0% means no effect; nearly all actives have a fitted effect of over 55% in size
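Per well, 250 cells were exposed to pinned compound for 48 hr. Nuclear DNA was visualised with Hoechst (40 min, 37 C) and total object intensity recorded by fluorescence scanning.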
Numbers without * were called inactive; i = inactive; ? = inconclusive; . = no result shown. Calls follow the shape of the dose curve; as a rule, active = well fitted curve in the direction sought with a large enough effect; inconclusive = small, poorly fitted or top-dose-only effect, or another doubt; inactive = no such curve, though single readings can be large; an effect the other way counts as inactive or inconclusive. Potency is read from the fitted curve at half-maximal effect.

SMILES | MCF10A rerep | HT1080-NT tox | HT1080 IDH1KD tx | KB-V1 MDR tox | KB-3-1 tox | SW480 rerep
O=C(C1=C(c2ccccc2)C(=O)c2ccccc2C1=O)c1ccccc1 | 5.2µM* | ? | 15µM* | ? | ? | 7.3µM*
Cc1ccc(-n2cc(CNCCc3ncc(C)[nH]3)c(-c3ccc(F)cc3)n2)cc1 | ? | 16µM* | 21µM* | ? | ? | ?
COc1ccc(C(=O)c2cc(OC)c(OC)c(OC)c2)cc1OC | 3.7µM* | ? | 12µM* | i | 5.8µM* | 3.7µM*
CCc1nc(SC)ncc1C(=O)N1CCN(c2cc(C)ccc2C)CC1 | . | . | . | i | i | .
CN(CC(=O)Nc1ccccc1Oc1ccccc1)Cc1ccccc1F | 8.2µM* | 1% | -1% | ? | i | 7%
Cc1cccc(-n2ncc3c(Nc4ccc(Oc5ccc(Cl)cc5)cc4)ncnc32)c1 | . | . | . | i | i | .
Cc1ccc(CN2CCc3nc(N4CCN(C)CC4)ncc3C2)s1 | . | . | . | i | i | .
CCOc1ccc(CCNC(=O)Cn2ccc3cc(S(=O)(=O)N4CCCCC4)ccc32)cc1 | . | . | . | i | i | .
CC1CC(C)CN(Cc2nc(N)nc(Nc3ccc4ccccc4c3)n2)C1 (stereo not given) | 5.8µM* | ? | ? | ? | 12µM* | 9.2µM*
CC(=O)Nc1cccc(NC(=O)/C=C/c2ccc(S(=O)(=O)N3CCOCC3)cc2)c1 | 15% | -6% | -4% | i | i | 19%
O=C(Nc1cccc(S(=O)(=O)N2CCCCC2)c1)c1ccc([N+](=O)[O-])o1 | 16µM* | 10µM* | 5.2µM* | ? | ? | 6.5µM*
COc1ccc(NC(=O)CN(C)C(=O)c2ccc3ccccc3c2)cc1 | -4% | -9% | 0% | i | i | 4%
Cc1cc(NC(=O)c2ccc(S(=O)(=O)N(C)CC3CCCO3)cc2)no1 (stereo not given) | 18% | -17% | 2% | i | i | 2%
COc1ccc(C(=O)NC(=S)N2CCCC2)cc1 | 0% | 15% | 9% | i | i | -5%
CN1CCC(=NNC(=O)c2cc(-c3ccc(Cl)cc3)n[nH]2)CC1 | 18µM* | ? | ? | i | i | -52%
CCOC(=O)c1cccc(NC(=O)CN2CCN(c3ccc(OC)cc3)CC2)c1 | -4% | 2% | 9% | 21µM* | i | 0%
CCOC(=O)[C@]12CCC=C1N(Cc1ccc(Cl)cc1Cl)C(=O)[C@H](CC(=O)NCc1ccc(OC)c(OC)c1)C2 | . | ? | -29% | 5.2µM* | 7.3µM* | .
COc1ccc(NC(=O)C(=O)c2cn(CC(=O)N3CCCC3)c3ccccc23)cc1 | ? | ? | 0.37µM* | ? | ? | 0.46µM*
COc1ccc(/C=N/n2c(-c3ccco3)nc3ccccc3c2=O)cc1 | 0% | 6% | 6% | i | i | -1%
COc1ccc(NC(=O)CCN2C(=O)C3C4CCC(C4)C3C2=O)cc1 (stereo not given) | -2% | -19% | ? | i | i | 3%
Cc1ccc([N+](=O)[O-])c(OCCN2C(=O)NC(C)(C)C2=O)c1 | -6% | 1% | 3% | i | i | -76%
COc1cc(OC)c(/C=C/c2ccc3ccccc3n2)c(OC)c1 | . | . | . | i | 0.52µM* | .
CC(=O)c1ccc2c(c1)Cc1cc(C(C)=O)ccc1-2 | -4% | 3% | 1% | ? | i | -3%
COc1ccc(C(C(=O)NC2CCCCC2)N(Cc2cccs2)C(=O)Cc2c[nH]c3ccccc23)cc1OC (stereo not given) | 15% | ? | ? | 8.2µM* | ? | 28%
OC(c1ccc(Cl)cc1)c1ncc(-c2ccc(Oc3ccccc3)cc2)[nH]1 (stereo not given) | . | 23µM* | 23µM* | i | ? | .
